SMILES strings stand for the structures. This is part of a sample that, as a whole, favours compounds with a hit. Of some 83,000 tested, about 20% had one in any assay.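 Results are percent growth after 48 hours of single-concentration exposure. 100 means growth as in untreated cells, lower positive values show inhibition; negative values down to -100 show cell death.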 Values without a mark were called inactive. Active and inactive are the calls of the source. Rule for the calls: active = growth percent below 10; inactive = the rest.

In this assay the test system is HL-60(TB) leukemia. Nature of the assay: NCI-60 one-dose screen, 48 h (100 = growth as untreated, 0 = no growth, -100 = all killed). The settings on record: 10 µM unless noted.
Consider `c1cncc(-c2csc(-c3c[nH]c4ccccc34)n2)c1`, for which the growth is 91.9%.
For the compound `COc1cc2c(cc1[N+](=O)[O-])-c1ccc([N+](=O)[O-])cc1/C2=N\O`, the growth was 89.5%.
For `COc1ccc2c(c1)C=C1CSCC3=Cc4cc(OC)ccc4OC13O2` the value was -5.12% (active); for `C#COc1cccc(Nc2ncnc3cc(NC(=O)[C@H](C)Cl)ccc23)c1`, 99.4% [6.25 µM].
As for `CCCCCC/C=C\CCCCCCCCCc1cc(O)cc(OC)c1O`, the growth is -44.7% (active).
In the case of `O=c1[nH]c(=O)c2cc(Cl)cc(Cl)c2[nH]1` it was 100%; in that of `CCN(CC)CC#CCOC(=O)[C@]1(C)CCC[C@]2(C)[C@H]3C[C@H]4C(C(C)C)=C[C@]3(CC[C@H]21)[C@@H]1C(=O)CCC(=O)[C@@H]14`, -36.3% (active).
In the case of `COC(=O)c1ccc2oc(NC(=O)c3ccc(Nc4ccc([N+](=O)[O-])cc4C)c([N+](=O)[O-])c3)nc2c1` it was 99.7%; in that of `Cc1ccc(NCN2C(=O)c3ccccc3C2=O)c(C)n1`, 97.8%.
`FC(F)(F)c1nn[nH]n1`: the growth was 102%.
For `CCCCCCCCCCCC[n+]1ccccc1` (tested in a mixture with another compound), the growth was -77.6% (active).
In the case of `N=C(N)c1ccc(-c2ccc(-c3cccs3)o2)cc1` it was -28.5% (active); in that of `Cc1ccc(C(=O)NN2C(=O)CSC2c2cccc([N+](=O)[O-])c2)cn1` (centres undefined), 82.7%; in that of `COc1nc(Nc2cccc(C(F)(F)F)c2)nc(OC)n1`, 92.7%.
In the case of `CSC1=Nc2c(c(C)c(-c3ccccc3)n2CCCN2CCCCC2)C2=NC(=O)C[C@H](C)N12` it was -33.2% (active); in that of `COc1ccc(-c2c(NC(=O)Nc3ccc(Cl)c(C(F)(F)F)c3)cnn2-c2ccc(S(N)(=O)=O)cc2)cc1`, -15% (active); in that of `CNC(=O)c1cc(Oc2ccc3nc(NC(=O)c4ccc5ncccc5c4)sc3c2)ccn1`, 87.8%.
For `C=C(C)[C@@H]1CC[C@]2(C)[C@H](C=CC3=C4C[C@@](C)(CO)CC[C@]4(C)CC[C@]32C)[C@@]1(C)CCCN` the value was -58% (active); for `COc1cccc(-c2cc3c(O)cc(C#N)cc3[nH]2)c1`, 21.3%.
On to `CCCCCCCCCc1cc(CN2CCCCC2)c(O)c(CN2CCCCC2)c1`, for which the growth was 60.7%.
Take `N=C(N)c1ccc(-c2ccc(-c3ccc(Cl)cc3)o2)o1`: the growth is -53.5% (active).
Consider `CS(=O)(=O)Nc1ccc(C(=O)NC(C(=O)NO)c2ccc(-c3cccc(F)c3)cc2)cc1` (centres undefined), for which the growth was 103%.
For the compound `CCOC(=O)c1c(C)nc2ccccc2c1/C=C/c1ccccc1`, the growth is 81.8%.
Turning to `O=C(Nc1ccccc1)Nc1ncnc2c1ncn2-c1ccccc1`, the growth was 100%.
Take `CCCCCCCCCCN1CCC(N2CCCCC2)CC1`: the growth is -57.7% (active).
Turning to `COc1cc2nccc(Oc3ccc(NC(=O)C4(C(=O)Nc5ccc(F)cc5)CC4)cc3)c2cc1OC(=O)c1ccc(N)cc1`, the growth was -43.9% (active).
In the case of `O=C(/C=C\c1cc(Br)ccc1O)/C=C/c1cc(Br)ccc1O` it was -3.03% (active); in that of `CCCc1cc2cc(-n3nc(C)c4c3CC(C)(C)CC4=O)cc(NC3CCC(O)CC3)c2c(=O)[nH]1` (centres undefined), 2.27% (active).
Regarding `Cc1ccc(C(=O)Nc2ccc(CN3CCN(C)CC3)c(C(F)(F)F)c2)cc1C#Cc1cnc(N)c2ccc(C#N)cc12`, the growth is 30.9%.
For `c1c[nH]c(CNC2CCCCC2)c1` the value was 263%; for `CO[C@H](C(=O)[C@@H](O)[C@@H](C)O)[C@@H]1Cc2cc3cc(O[C@H]4C[C@@H](O[C@H]5C[C@@H](O)[C@H](O)C(C)O5)[C@H](O)C(C)O4)c(C)c(O)c3c(O)c2C(=O)[C@H]1O[C@H]1C[C@@H](O[C@H]2C[C@@H](O[C@H]3C[C@](C)(O)C(=O)C(C)O3)[C@@H](O)C(C)O2)[C@H](O)C(C)O1` (some centres undefined), 2.34% (active); for `Cc1ccc(Cl)cc1Nc1nc(C(F)(F)F)ccc1C(=O)N/N=C/c1cccnc1`, 3.36% (active).
For `COc1cc(/C=C/C(=O)c2cccc(-n3cc(-c4ccccc4)[nH]c3=O)c2)ccc1O` the value was 3.49% (active); for `Nc1c(C(=O)Nc2cccc3ccccc23)sc2nc3c(cc12)CCCC3`, -11.1% (active); for `CO[C@H]1/C=C/O[C@@]2(C)Oc3c(C)c(O)c4c(c3C2=O)C(=O)C(/C=N/N(c2ccccc2)c2ccccc2)=C(NC(=O)/C(C)=C\C=C\[C@H](C)[C@H](O)[C@@H](C)[C@@H](O)[C@@H](C)[C@H](OC(C)=O)[C@@H]1C)C4=O`, -12.5% (active).
In the case of `Cc1cc2c3ccc(C)[n+](C)c3ccc2n1C` it was -5.59% (active); in that of `Cc1nc2sc(C(=O)Nc3cccc4ncccc34)c(N)c2cc1C(C)O` (centres undefined), 33%.
Consider `O=C(O)c1ccc2c(c1Sc1ccccc1)C(=O)c1ccccc1C2=O`, for which the growth was 95.8%.
In the case of `CCOC(=O)c1sc(/N=C2\NC(=O)/C(=C/c3ccc(N4CCN(C)CC4)cc3)S2)nc1C` it was 100%.

(Values after PubChem BioAssay (NCI).)
